Screening results (PubChem)
LASV entry inh = blocks Lassa virus binding to or entry into cells | 1.2% of 300,000 active | Lassa virus pseudotype entry inhibition, cell reporter | Potency, µM (titrated, usually from 37.9 µM), inactives show at the top dose activity change, negative = inhibition, actives largely listed as inhibitors; calls by dose curve; tested in HEK293 cells; further: potency means the concentration at half of the fitted maximal effect; nearly all actives have a fitted effect of over 50% in size
VACV mCherry inh = vaccinia inhibition (mCherry reporter); Potency, µM (series often up to 36.5 µM), inactives show at the highest dose activity change, negative = inhibition, hits mostly inhibitors; Vaccinia virus mCherry reporter infection, fluorescence; 0.63% of 310,000 active; AID 720579; calls by dose curve; tested in A549 cells; further: potency means the concentration at half of the fitted maximal effect; nearly all actives have a fitted effect of over 35% in size
FMDV antiviral = antivirals against foot and mouth disease virus; FMDV antiviral cell-based qHTS; Potency, µM (doses to about 57.9 µM), without a hit: top-dose activity change, negative = inhibition, actives largely listed as inhibitors; 1.2% of 410,000 active; AID 1159524; calls by dose curve; tested in HEK293T cells; further: read-out not given here; potency means the concentration at half of the fitted maximal effect; nearly all actives have a fitted effect of over 45% in size
Vaccinia Venus = inhibitors of vaccinia virus (Venus reporter); Vaccinia virus Venus reporter expression, fluorescence; Potency, µM (doses to about 36.5 µM), for the others: at the highest dose activity change, negative = inhibition, hits mostly inhibitors; 0.46% of 330,000 active; AID 720580; calls by dose curve; tested in A549 cells; further: potency means the concentration at half of the fitted maximal effect; nearly all actives have a fitted effect of over 30% in size
Marburg entry inh = Marburg virus entry inhibition. Marburg virus pseudotyped entry inhibition, cell reporter. Potency, µM (doses to about 37.8 µM), for inactives: top-dose activity change, negative = inhibition, most hits filed as inhibitors. 1.8% of 300,000 active. AID 540276; calls by dose curve; tested in HEK293 cells; further: potency means the concentration at half of the fitted maximal effect
HCMV antiviral = human cytomegalovirus inhibition; activity change, negative = inhibition, % at 57.5 µM; 4.5% of 410,000 active; AID 1259415; HFF cells, HCMV-luciferase reporter, 72 h; stronger effect = lower value; in the data active means activity change below about -60%; inconclusive means no clear call, values can overlap the other calls; inactive means above about -39%
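Luciferase read-out from HCMV-luciferase-infected HFFs (MOI 1 PFU/cell) 72 h post infection at 37C; compounds added after 16 h cell attachment; activity normalized between buffer-only basal and Salinomycin (10uM) inhibitor controls.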
An asterisk follows results filed as active; [ ] = remark or other dose. Compounds with a hit are over-represented: about 6.5% of the library has one in this group of screens. On the % scale 0 is the no-effect control and ±100 the full control effect.

For Oc1c(Br)cc(Br)cc1-c1nc2ccccc2s1 the results were LASV entry inh 2.9%[46.1 µM], VACV mCherry inh -2.4%, FMDV antiviral -4.2%, Vaccinia Venus -1.7% and HCMV antiviral 29.1.
`COCCNC(=O)c1ccc(-n2c(-c3ccccc3)cc3c2CCC(C)C3)cc1` (stereo unspecified) gave LASV entry inh 2.7%[46.1 µM], VACV mCherry inh inconclusive, FMDV antiviral 0.0%, Vaccinia Venus inconclusive and HCMV antiviral -101.1*.
`CCCCCCCCCCCCCCCC(O)C(N)CO` (stereo unspecified) gave LASV entry inh 6.8%, VACV mCherry inh inactive, FMDV antiviral -3.1%, Vaccinia Venus -10.0%, Marburg entry inh 30.9% and HCMV antiviral -98.3*.
`CCOC(=O)C1=C[C@@H](C(C)(C)C)N(S(=O)(=O)c2ccc(OC)cc2)[C@H]1c1ccccc1` gave VACV mCherry inh inactive, FMDV antiviral -29.0%, Vaccinia Venus -5.3% and HCMV antiviral -34.2.
Screening COc1ccc(C(=O)COc2nc(C)cc(C)c2C#N)cc1 returned LASV entry inh -3.5%, FMDV antiviral -9.7%, Marburg entry inh inconclusive and HCMV antiviral -63.6*.
For O=[N+]([O-])c1cccc(CSC2=NCCN2S(=O)(=O)c2ccccc2)c1 the results were FMDV antiviral inconclusive and HCMV antiviral -74.4*.
CC(C)c1cnc2c(c1SCC(=O)N1CCCCC1)c(=O)n(C)c(=O)n2C was read as LASV entry inh -21.8%[46.1 µM], VACV mCherry inh -21.4%, FMDV antiviral 1.8%, Vaccinia Venus -15.2% and HCMV antiviral 23.3.
Cc1nnc(SCC(=O)Nc2ccc3c(c2)OCO3)o1 was read as LASV entry inh -4.3%, VACV mCherry inh -10.4%, FMDV antiviral -3.8%, Vaccinia Venus 2.4%, Marburg entry inh 10.2%[46.1 µM] and HCMV antiviral -60.0*.
`CCn1cc2c(n1)-c1c(oc(C(=O)Nc3cccc(C)c3C)c1C)CC2` gave LASV entry inh 6.6%[46.1 µM], VACV mCherry inh -7.8%, FMDV antiviral 39.2%, Vaccinia Venus 1.1% and HCMV antiviral 78.9.
COc1ccccc1C(=O)Nc1ccc(OCc2cc(=O)n3cccc(C)c3n2)cc1 was read as LASV entry inh 5.9%[46.1 µM], VACV mCherry inh -20.6%, FMDV antiviral -18.9%, Vaccinia Venus -9.9% and HCMV antiviral -9.7.
C#CC(c1ccccc1)(c1ccccc1)n1ccnc1 was read as VACV mCherry inh -7.2%, FMDV antiviral -23.9%, Vaccinia Venus -20.3% and HCMV antiviral inconclusive.
`O=c1cc2oc3cc(O)c(O)cc3c(-c3ccccc3[N+](=O)[O-])c-2cc1O` gave VACV mCherry inh -21.4%, FMDV antiviral inconclusive, Vaccinia Venus -10.8% and HCMV antiviral -64.0*.
Screening O=C1/C(=C/c2cccs2)COc2ccccc21 returned LASV entry inh 15.4%, VACV mCherry inh -8.0%, FMDV antiviral -42.7%, Vaccinia Venus -0.8%, Marburg entry inh inconclusive and HCMV antiviral 15.0.
Cc1ccc(NC(=O)CCS(=O)(=O)c2ccc(Br)s2)c(Br)c1 was read as LASV entry inh -9.5%[46.1 µM], VACV mCherry inh inconclusive, FMDV antiviral -24.2%, Vaccinia Venus inconclusive, Marburg entry inh 2.3%[46.1 µM] and HCMV antiviral -7.3.
CC(=O)Nc1ccc(NC(=O)COc2cccc3c2OC(C)(C)C3)cc1 was read as LASV entry inh -7.6%[46.1 µM], VACV mCherry inh -11.5%, FMDV antiviral -0.3%, Vaccinia Venus -22.4%, Marburg entry inh inconclusive and HCMV antiviral -26.1.
For CCCS(=O)(=O)c1snnc1C the results were LASV entry inh 12.0%, VACV mCherry inh -6.2%, FMDV antiviral -16.5%, Vaccinia Venus -0.2%, Marburg entry inh 15.6% and HCMV antiviral -72.1*.
Screening COc1ccc(C(=O)NCc2oc(-c3ccccc3)cc2C(=O)O)cc1 returned LASV entry inh -1.0%, VACV mCherry inh -21.6%[1.46 µM], FMDV antiviral 7.1%, Vaccinia Venus -4.7%, Marburg entry inh 2.4% and HCMV antiviral -85.9*.
For Cc1ccc2nc(-c3ccc(NC(=O)C4CCCO4)cc3)[nH]c2c1 (stereo unspecified) the results were LASV entry inh 8.2µM*, FMDV antiviral -14.6%, Marburg entry inh inconclusive and HCMV antiviral 3.9.
`CCCc1nnc(NC(=O)C2CC(=O)N(CCc3ccc(F)cc3)C2)s1` (stereo unspecified) gave LASV entry inh 7.3%[46.1 µM], VACV mCherry inh -21.8%, FMDV antiviral 6.1%, Vaccinia Venus -16.2%, Marburg entry inh 8.2%[46.1 µM] and HCMV antiviral 1.8.
`Cc1c(C(=O)N2CCN(Cc3ccc4c(c3)OCO4)CC2)sc2ncnc(N3CCN(c4ccccc4F)CC3)c12` gave FMDV antiviral 28.2µM* and HCMV antiviral -76.4*.
Screening O=C(CSc1ncc2c(n1)-c1ccccc1N(Cc1ccc(F)cc1)S2(=O)=O)NCc1ccccc1 returned LASV entry inh 1.7%[46.1 µM], VACV mCherry inh -18.5%, FMDV antiviral -11.9%, Vaccinia Venus -20.4% and HCMV antiviral 8.0.
O=C(NCc1ccco1)c1ccc(Cn2c(=O)c3sccc3n(Cc3cccc(F)c3)c2=O)cc1 was read as VACV mCherry inh 11.3%, FMDV antiviral -15.2%, Vaccinia Venus -6.1%, Marburg entry inh -0.8% and HCMV antiviral -60.9*.
For Cc1csc(NC(=O)c2ccccc2O)n1 the results were LASV entry inh -8.0%, FMDV antiviral 30.1%, Vaccinia Venus -16.4%, Marburg entry inh inconclusive and HCMV antiviral 58.9.
`OCC1(CCOc2ccccc2)CCN(Cc2cn[nH]c2-c2ccc(F)cc2)CC1` gave LASV entry inh -28.5%[46.1 µM], VACV mCherry inh -2.3%, FMDV antiviral -26.5%, Vaccinia Venus -17.3%, Marburg entry inh 3.98µM* and HCMV antiviral inconclusive.
CCN(CC)c1ccc(/C=N/NC(=S)NCc2ccccc2)cc1 was read as LASV entry inh inconclusive, VACV mCherry inh -8.4%, FMDV antiviral -17.1%, Vaccinia Venus -22.3%, Marburg entry inh inconclusive and HCMV antiviral -4.5.
O=C(CN1CCC(NC(=O)Cc2ccccc2)CC1)Nc1ccccc1Br was read as LASV entry inh inconclusive, FMDV antiviral inconclusive, Marburg entry inh 7.0% and HCMV antiviral -63.5*.
Screening O=C(CNC(=O)c1ccccc1)OCC(=O)c1ccc2ccccc2c1 returned VACV mCherry inh 17.3% and Vaccinia Venus 12.9%.
CC(C)C[C@H](NC(=O)NCc1ccc(F)cc1)C(=O)O was read as LASV entry inh -2.6%, VACV mCherry inh inactive, FMDV antiviral 3.8%, Vaccinia Venus -2.7%, Marburg entry inh 8.0% and HCMV antiviral 5.5.
For O=S(=O)(c1cccc(Cl)c1)N1CCN(c2nc(-c3cccs3)nc3ccccc23)CC1 the results were VACV mCherry inh -14.9% and Vaccinia Venus -8.9%.
Screening O=C(N/N=C/c1ccc(O)cc1)c1[nH]c2ccc(Br)cc2c1-c1ccccc1 returned LASV entry inh inconclusive, FMDV antiviral -18.6%, Marburg entry inh inconclusive and HCMV antiviral -93.8*.
